Drawing on PubChem BioAssay, this text covers z-score and composite z-score for twelve molecules.

A short description of experiment [1]: resazurin metabolic signal in HepG2 cells – cell-based, resazurin fluorescence, 24 h, PK04 Diversity Set, profiling panel (AID 1172). Also: test concentration not given here. The conditions noted are these: HepG2 viability, higher = more signal. In general terms: The colour change of resazurin is a common sign of viable cells or microbes.
Experiment [2] in a line: budding yeast growth changes without added modifier – OD600, strain BY4716, 24 h, basal condition, primary screen (AID 1173). Particulars: S. cerevisiae BY4716 growth, OD600, 24 h; higher = more signal, called active from +8 up or from −8 down.
Experiment [3] in a line: viability profiling in MM1S myeloma cells – cell-based, resazurin fluorescence, basal, 24 h, PK04 Diversity Set, profiling panel (AID 1174). Also: test concentration not given here. Particulars: higher = more signal, called active from +8 up or from −8 down.
Experiment [4] has as its target Dihydroorotate dehydrogenase (quinone), mitochondrial (Plasmodium falciparum (isolate 3D7)) (UniProt Q08210). In words: inhibition of P. falciparum DHODH – biochemical, C-terminal His tag, absorbance 600 nm, primary screen (AID 1175).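 Also: recombinant parasite enzyme with a five histidine tag at its C terminus; test concentration not given here.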 Particulars: PfDHODH enzyme, DCIP absorbance 600 nm; higher = more signal, called active from +8 up or from −8 down.
Experiment [5] is described as follows: inhibition of PAO1 biofilm formation – strain PAO1, LB-PBS medium, absorbance 600 nm, primary screen (AID 1176). Also: test concentration not given here. Particulars: P. aeruginosa PAO1 growth/biofilm, A600, 12 h; higher = more signal.
Experiment [6] is described as follows: growth modulation of vineyard yeast isolate – strain RM11-1a, OD600, basal, 24 h, primary screen (AID 1177).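 Also: cultures grown under basal conditions with no added stressor; test concentration not given here.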 Particulars: S. cerevisiae RM11-1a growth, OD600, 24 h; higher = more signal, called active from +8 up or from −8 down.
Experiment [7] can be described thus: growth of efflux-deficient E. coli DRC39 – strain DRC39, OD650, 24 h, E. coli filamentation inducers, primary screen (AID 1178).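 Also: growth measured as culture turbidity by optical density at 650 nm; test concentration not given here.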 Particulars: E. coli DRC39 acrAB, higher = more signal, called active from +8 up or from −8 down.
The nature of experiment [8]: growth of efflux-deficient E. coli DRC39 – strain DRC39, OD650, 48 h, E. coli filamentation inducers, primary screen (AID 1179).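 Also: screen aims at cell division blockers that make cells filament.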 Particulars: E. coli DRC39 delta-acrAB growth, higher = more signal, called active from +8 up or from −8 down.
A short description of experiment [9]: viability profiling in RPMI8226 myeloma cells – cell-based, resazurin fluorescence, basal, 24 h, PK04 Diversity Set, profiling panel (AID 1180).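 Also: RPMI8826 multiple myeloma cell line at 5000 cells per well; test concentration not given here.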 Particulars: higher = more signal.
Experiment [10] addresses E3 ubiquitin-protein ligase XIAP (Homo sapiens) (UniProt P98170). In words: small molecules binding XIAP protein – biophysical, small-molecule microarray, fluorescence 635 nm, primary screen (AID 1181).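 Also: score merges 667 nm emission and signal to noise over triplicate slides.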 The conditions noted are these: higher = more signal.

Activity calls are given as the source filed them. Unless noted, no rule for the calls is given here.

Dihydroorotate dehydrogenase (quinone), mitochondrial (Plasmodium falciparum (isolate 3D7)), sequence (Q08210 whole entry, looked up): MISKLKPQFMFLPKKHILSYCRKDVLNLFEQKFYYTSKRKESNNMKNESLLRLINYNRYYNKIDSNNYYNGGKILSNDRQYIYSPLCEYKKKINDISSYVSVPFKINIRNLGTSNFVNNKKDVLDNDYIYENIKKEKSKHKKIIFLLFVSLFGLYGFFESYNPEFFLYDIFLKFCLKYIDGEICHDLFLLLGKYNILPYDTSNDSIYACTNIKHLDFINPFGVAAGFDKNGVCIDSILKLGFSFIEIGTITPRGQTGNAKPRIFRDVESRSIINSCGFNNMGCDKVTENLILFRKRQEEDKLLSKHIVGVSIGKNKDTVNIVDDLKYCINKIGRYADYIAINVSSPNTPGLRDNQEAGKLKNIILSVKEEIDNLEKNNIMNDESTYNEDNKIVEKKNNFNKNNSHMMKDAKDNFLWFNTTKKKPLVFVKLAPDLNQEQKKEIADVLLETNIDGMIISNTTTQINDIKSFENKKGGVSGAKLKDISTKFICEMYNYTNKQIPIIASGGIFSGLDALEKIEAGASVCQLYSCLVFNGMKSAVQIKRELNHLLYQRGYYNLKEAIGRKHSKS
E3 ubiquitin-protein ligase XIAP (Homo sapiens), sequence (P98170 whole entry, looked up): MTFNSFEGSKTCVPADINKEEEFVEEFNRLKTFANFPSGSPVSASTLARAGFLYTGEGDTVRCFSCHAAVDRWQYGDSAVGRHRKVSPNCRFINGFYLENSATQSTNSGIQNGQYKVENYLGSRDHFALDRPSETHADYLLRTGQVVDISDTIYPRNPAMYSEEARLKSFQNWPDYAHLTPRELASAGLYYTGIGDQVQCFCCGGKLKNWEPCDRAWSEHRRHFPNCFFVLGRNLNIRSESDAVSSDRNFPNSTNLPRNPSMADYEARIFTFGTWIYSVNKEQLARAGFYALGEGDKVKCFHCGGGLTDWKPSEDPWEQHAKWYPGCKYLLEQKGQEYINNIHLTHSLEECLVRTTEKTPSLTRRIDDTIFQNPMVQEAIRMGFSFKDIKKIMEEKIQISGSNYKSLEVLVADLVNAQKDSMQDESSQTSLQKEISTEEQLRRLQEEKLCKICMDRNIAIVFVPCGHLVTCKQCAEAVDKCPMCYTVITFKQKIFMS

On to `COC(=O)[C@@]1(Cc2ccc(F)cc2)[C@H]2c3cc(C(=O)N4CCCC4)n(CCCNc4ncc(C(F)(F)F)cc4Cl)c3C[C@H]2CN1C(=O)c1ccccc1`, for which the z-score in [1] is -0.461; in [2], 2.05 (inactive); in [3], -2.38 (inactive); in experiment [5], 1.03 (inactive); in [6], 1.65 (inactive); in [7] it was -0.645 (inactive). Moreover, the z-score in experiment [8] is -0.681 (inactive); in experiment [9], -2.34. The results for the composite z-score in experiment [4] and in experiment [10] were 0.308 (inactive) and 0.426, respectively.

For `NC(=O)N1C(=O)C2C(C1=O)C1C=C(c3ccc(CO)cc3)C2C(c2cccs2)N1Cc1cccc(OC(F)(F)F)c1` (stereo not given), the z-score in [1] is -0.532; in experiment [2] it was -4.02 (inactive); in experiment [3] it was -0.683 (inactive); in experiment [5], -0.79 (inactive); in experiment [6], -1.87 (inactive); in [7], -5.27 (inactive). The z-score is -4.66 (inactive) in [8] and -0.452 in [9]. Also, the composite z-score in experiment [4] is -8.36 (active); in [10], 0.278.

Turning to `O=C1NC(=O)C2C1C=CC(C(O)c1cccs1)N2Nc1ccc(Cl)cc1Cl` (stereo not given), the z-score in experiment [1] was -1.14; in experiment [2], -6.97 (inactive); in [3], -0.597 (inactive); in [5], 1.08 (inactive); in experiment [6], 1.45 (inactive); in [7], 0.0751 (inactive). In addition, the z-score in [8] is -0.86 (inactive); in experiment [9], -0.229. Further, the figures for the composite z-score in experiment [4] and in [10] were 0.572 (inactive) and 0.0374, respectively.

For `NC(=O)NCC#Cc1ccc2c(c1)[C@]1(C(=O)N2)[C@H](c2ccccc2OCCO)N2[C@H](c3ccccc3)[C@H](c3ccccc3)OC(=O)[C@H]2[C@@H]1C(=O)Nc1nc2ccccc2s1`, the z-score in experiment [1] is 0.851; in experiment [2], 1.21 (inactive); in [3], 0.528 (inactive); in experiment [5], 2.29 (inactive); in experiment [6] it was 2.16 (inactive); in experiment [7], 0.525 (inactive). The z-score was 0.24 (inactive) in [8] and 0.744 in experiment [9]. The composite z-score in experiment [4] is -1.12 (inactive); in experiment [10], -0.102.

As to `COc1ccc(CCNC(=O)[C@@H]2c3ccccc3C(=O)N(Cc3ccccc3Cl)[C@H]2c2ccc(CO)cc2)cc1`, the z-score was 0.891 in [1]; -0.541 (inactive) in experiment [2]; 0.258 (inactive) in experiment [3]; 0.416 (inactive) in experiment [5]; 0.394 (inactive) in experiment [6]; -0.258 (inactive) in experiment [7]. In addition, the z-score was -0.457 (inactive) in experiment [8] and 0.883 in experiment [9]. Further, the composite z-score was 0.0856 (inactive) in [4] and -0.102 in experiment [10].

Turning to `O=C1C2C=CC(C(O)CCc3ccccc3)N(Nc3ccccc3F)C2C(=O)N1c1ccccc1` (stereo not given), the z-score is 0.0011 in [1]; 0.14 (inactive) in [2]; 0.209 (inactive) in [3]; 0.0083 (inactive) in experiment [5]; -0.253 (inactive) in experiment [6]; -0.837 (inactive) in experiment [7]. Also, the z-score in experiment [8] is 0.0277 (inactive); in experiment [9], 0.799. The composite z-score in experiment [4] is -0.442 (inactive); in experiment [10], 0.272.

Take `COCCOC(=O)N1C(=O)[C@@]2(c3cc(C#CCNC(N)=O)ccc31)[C@H](C(=O)N1CCN(c3ncccn3)CC1)[C@H]1C(=O)O[C@H](c3ccccc3)[C@H](c3ccccc3)N1[C@@H]2c1ccc(OCCO)cc1`: the z-score is -0.488 in experiment [1]; 1.51 (inactive) in experiment [2]; -0.814 (inactive) in [3]; 2.43 (inactive) in experiment [5]; 2.16 (inactive) in experiment [6]; 0.142 (inactive) in experiment [7]. The z-score was 0.567 (inactive) in experiment [8] and -0.83 in experiment [9]. For the same molecule, the composite z-score in experiment [4] is -0.0103 (inactive); in experiment [10], 0.0627.

Consider `O=C1c2ccccc2[C@](Cc2ccccc2I)(C(=O)NCC(F)(F)F)[C@H](c2ccc(CO)cc2)N1Cc1ccccc1Cl`, for which the z-score in experiment [1] is 1.08; in experiment [2], -1.32 (inactive); in experiment [3], 0.519 (inactive); in experiment [5], 0.723 (inactive); in experiment [6], -0.838 (inactive); in experiment [7], 0.489 (inactive). In addition, the z-score is 0.53 (inactive) in experiment [8] and 0.417 in experiment [9]. In addition, the figures for the composite z-score in experiment [4] and in experiment [10] were -0.246 (inactive) and -0.0663, respectively.

As for `CC(=O)n1cc(C(O)C2C=CC3C(=O)N(c4ccccc4)C(=O)C3N2Nc2ccc([N+](=O)[O-])cc2)c2ccccc21` (stereo not given), the z-score was -0.768 in [1]; -0.199 (inactive) in [2]; -1.15 (inactive) in [3]; 1.25 (inactive) in [5]; 0.241 (inactive) in experiment [6]; -1.34 (inactive) in experiment [7]. Also, the z-score is -0.885 (inactive) in experiment [8] and -0.669 in experiment [9]. Further, the values for the composite z-score in [4] and in experiment [10] were 0.835 (inactive) and -0.0391, respectively.

In the case of `CN(C)C(=O)[C@]1(Cc2ccccc2N=[N+]=[N-])N=C(c2ccc(OCCCO)cc2)O[C@@H]1c1ccccc1N=[N+]=[N-]`, the z-score was -1.08 in [1]; -1.57 (inactive) in experiment [2]; -2.65 (inactive) in experiment [3]; 0.438 (inactive) in experiment [5]; 0.667 (inactive) in [6]; 1.01 (inactive) in [7]. Moreover, the z-score in [8] is 2.07 (inactive); in experiment [9], -3.87. Moreover, the composite z-score in experiment [4] is -0.828 (inactive); in experiment [10], -0.178.

With `COCCCNC(=O)[C@@H]1c2ccccc2C(=O)N(Cc2ccccc2Cl)[C@H]1c1ccc(CO)cc1`, the z-score in [1] was -0.378; in experiment [2], -0.259 (inactive); in experiment [3], 0.655 (inactive); in [5] it was 0.692 (inactive); in [6] it was -1.02 (inactive); in experiment [7], 0.987 (inactive). The z-score in [8] was 1.16 (inactive); in [9], 0.871. Further, the figures for the composite z-score in experiment [4] and in experiment [10] were -0.636 (inactive) and 0.78, respectively.

`C[C@H]1NC(=O)[C@@]23C(=O)N[C@@H](Cc4ccccc4)C2[C@H](C)[C@@]2(C)O[C@H]2C3/C=C/C/C=C\CNC(=O)[C@@H]2CCCN2C1=O` (stereo not given in full): the z-score in experiment [1] is 0.23; in experiment [2] it was -0.704 (inactive); in experiment [3], 0.607 (inactive); in experiment [5] it was -0.0126 (inactive); in [6], -0.0532 (inactive); in experiment [7], 0.901 (inactive). The z-score was 0.534 (inactive) in experiment [8] and 1.14 in [9]. Besides, the composite z-score in experiment [4] was -1.43 (inactive); in experiment [10] it was 0.0049.
